For 54 molecules, activity change, negative = inhibition results are on record in PubChem BioAssay AID504652 (National Center for Advancing Translational Sciences (NCATS), 2011).

Among all 360,000 compounds or so, about 11,000 (3.1%) were called active. What follows is part of a selection rich in actives, with near analogues and random picks from the rest. Values without a mark were called inactive. No stated cut-off is given here; in the data, active means activity change below about -30%; inactive means the rest.
On the % scale 0 is the no-effect control and ±100 the full control effect.

Sequence of D(1A) dopamine receptor (Homo sapiens) (P21728 whole entry, looked up): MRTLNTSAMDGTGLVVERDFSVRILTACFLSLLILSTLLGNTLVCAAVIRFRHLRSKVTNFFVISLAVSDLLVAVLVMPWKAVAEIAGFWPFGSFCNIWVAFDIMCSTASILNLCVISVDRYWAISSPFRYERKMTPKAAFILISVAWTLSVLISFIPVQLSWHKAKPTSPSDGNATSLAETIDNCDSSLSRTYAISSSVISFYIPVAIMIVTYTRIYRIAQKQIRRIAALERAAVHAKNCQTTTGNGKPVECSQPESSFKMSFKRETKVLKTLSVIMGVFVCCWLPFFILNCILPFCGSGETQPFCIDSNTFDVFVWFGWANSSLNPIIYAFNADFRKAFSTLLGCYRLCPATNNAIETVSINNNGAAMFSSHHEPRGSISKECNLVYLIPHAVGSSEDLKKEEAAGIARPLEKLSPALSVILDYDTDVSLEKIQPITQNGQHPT

In this experiment the target is D(1A) dopamine receptor (Homo sapiens) (UniProt P21728). The experiment can be described thus: Antagonist of Human D 1 Dopamine Receptor: qHTS. The settings on record: HEK293 TREx D1 cells, calcium flux, dopamine EC80; at 10 µM; hits give low values. An outline of the steps:
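After overnight tetracycline induction at 30 C, force-coupled D1 HEK293 cells took up a no-wash calcium dye at room temperature. Compounds were added and monitored 180 s, and the response to EC80 dopamine was then recorded.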
For orientation: qHTS replaces the single test concentration by a dilution series.
With `CC(CNC(=O)c1nnc(Cc2cccc(F)c2)o1)c1ccccc1` (centres undefined), the activity change, negative = inhibition was 0.636%. To `CN(C(=O)c1ccc2c(c1)N(Cc1cccc(Cl)c1)C(=O)c1ccccc1S2=O)C1CCCCC1` (centres undefined) belongs 2.7%; to `CC1CCN(C(=O)c2cccc(S(=O)(=O)N3CCCc4ccccc43)c2)CC1`, -43.6% (active); to `O=S(=O)(c1ccc(Cl)cc1)c1nnn2c1nc(NC1CCCC1)c1sccc12`, -19.7%. The same measure for `Cc1ccccc1CN1CCC(CNC(=O)c2cc3ccc4cccnc4c3[nH]2)CC1`: -3.23%; for `CCOc1ccc(N2CC(c3nc4ccccc4n3CCOc3ccc(OC)cc3)CC2=O)cc1` (centres undefined): -7.94%. To `CN(C)CCCNC(=S)N1CCC(c2nc3ccccc3[nH]2)CC1` belongs 7.97%; to `O=C(Nc1c2c(nn1-c1cccc(Cl)c1)CS(=O)(=O)C2)c1cccs1`, -16.2%; to `Cn1ncc(N2CCN(S(=O)(=O)c3ccc(Br)cc3)CC2)c(Cl)c1=O`, -30.4% (active). `CCOC(=O)CSc1nnc(CNC(=O)c2cccs2)n1-c1ccccc1`: the activity change, negative = inhibition is -4.34%. To `COc1ccc(S(=O)(=O)n2cnc3ccccc32)c(C)c1` belongs -34% (active); to `COc1ccc2c(c1)c(N1CCCC1=O)c(C(=O)Nc1ccc(OC)c(Cl)c1)n2C`, 11.9%; to `Cc1ccc(N2CCN(S(=O)(=O)N(C)C)CC2)cc1Cl`, -16.4%. With `CNc1nnc(-c2ccco2)s1`, the activity change, negative = inhibition was -6.48%. To `Cc1ccccc1OCC(=O)Nc1ccc(N2CCN(C(=O)C(C)C)CC2)c(Cl)c1` belongs -31% (active); to `CCCCN(CC)C(=O)c1c[nH]c2ccc(S(=O)(=O)Nc3cccc(OC)c3)cc2c1=O`, 16.9%; to `CCOc1cccc(NC(=O)CSc2ncc(-c3ccc(Cl)cc3)[nH]2)c1`, -2.12%. To `Cc1ccc(C(=O)NC(=S)Nc2ccc(N3CCOCC3)cc2)cc1` belongs -12.4%; to `Cc1ccc(OC(=O)CSc2nnc(-c3cccs3)o2)cc1`, -6.25%; to `Cc1ccc(S(=O)(=O)NCCC(=O)NCc2ccc(Cl)cc2)cc1C`, -35.7% (active). To `COc1ccccc1NC(=O)c1oc2ccccc2c1NC(=O)COc1ccccc1OC` belongs -10.7%; to `CCOc1ccc(CNC(=O)c2ccc3c(c2)nnn3C2CCCC2)cc1`, -28.9%; to `CCN1CCCC1CNC(=O)Cn1cnc2ccc(S(=O)(=O)N3CCC(C)CC3)cc2c1=O` (centres undefined), -45% (active). With `CCCn1c2ccccc2c2cnn(CC(=O)N(C)c3ccccc3CC)c(=O)c21`, the activity change, negative = inhibition is -1.54%. Consider `O=C(CCC(=O)N1CC2CCCN2c2ccccc21)NCc1ccccc1Cl` (centres undefined), for which the activity change, negative = inhibition is -15.4%. On to `O=C1CSC(=S)N1/N=C/c1ccc(O)c([N+](=O)[O-])c1`, for which the activity change, negative = inhibition is -20.2%.

`CCc1ccccc1NC(=O)N1CCC2(CC1)Oc1ccccc1C(=O)N2Cc1ccccc1F`: the activity change, negative = inhibition was -12.2%. To `COc1ccc(CNC(=O)c2cc3cccc(OC)c3oc2=O)cc1` belongs -1.99%.

As for `COC(=O)c1nc(NC(=O)c2ccc(C(C)(C)C)cc2)n[nH]1`, the activity change, negative = inhibition was -14.1%. Consider `CCc1ccc(NC(=O)CN2C(=O)C(c3ccccc3)=NC23CCCCCC3)cc1`, for which the activity change, negative = inhibition was -6.53%. For the molecule `CSc1nn(Cc2cccc(C)c2)c(N)c1S(=O)(=O)c1ccccc1`, the activity change, negative = inhibition was -16.3%. To `Cc1ccc2nc(/C(C#N)=C/c3ccccc3F)[nH]c2c1` belongs 2.38%; to `Cc1ccc(Cl)cc1N1CCN(C(=O)C2CCC(CNS(=O)(=O)c3cccs3)CC2)CC1` (centres undefined), 4.96%. `CCOc1ccc(C(=O)NC(=S)Nc2ccc(N3CCOCC3)c(Cl)c2)cc1[N+](=O)[O-]`: the activity change, negative = inhibition was -18.8%.

With `CCC(=O)N1CCc2cc(Br)cc(S(=O)(=O)Nc3ccc(C)cc3C)c21`, the activity change, negative = inhibition was 2.58%. Take `Cc1ccc(-c2nn3c(=O)cc(CN4CCN(C(=O)Nc5cccc(C(F)(F)F)c5)CC4)nc3s2)cc1`: the activity change, negative = inhibition was 4.59%.

With `CCc1cc(C(=O)Nc2nnc(C3CC3)s2)sc1C`, the activity change, negative = inhibition was 5.22%. As to `CCCCC(=O)NNC(=S)NC(=O)C(c1ccccc1)c1ccccc1`, the activity change, negative = inhibition was -50.5% (active). The same measure for `CCN(CCCNC(=O)c1c(C)oc2ncn(CC(C)C)c(=O)c12)Cc1ccccc1`: 0.919%; for `COc1ccccc1CNC(=O)C1CCN(c2nc3ccccc3o2)CC1`: 15.4%.

On to `Cc1c(C(=O)N2CC(C)OC(C)C2)sc2nc(-c3ccccc3)cn12` (centres undefined), for which the activity change, negative = inhibition is -32.4% (active).

For the molecule `CN(C(=O)COc1ncnc2c1cnn2-c1ccccc1)C1CCCCC1`, the activity change, negative = inhibition was 2.82%. The same measure for `Cc1ccc(C(=O)Nc2ccccc2F)cc1S(=O)(=O)N1CCOCC1`: -16.7%; for `CC1Cc2ccccc2N1C(=O)CSc1nnc(-c2ccc(S(=O)(=O)N3CCCC3)cc2)n1C` (centres undefined): -5.59%; for `CCOc1ccccc1N(CC)C(=O)Nc1cn(C)c(=O)c2ccccc12`: -33.9% (active). The same measure for `Cc1noc2ncnc(NCc3ccccc3Cl)c12`: -4.33%; for `COC(=O)c1ccc(NC(=O)c2cccc3c2C(=O)N(C2CCCCC2)C3)cc1`: -12%.

Regarding `CC(=O)N1CCCc2ccc(NS(=O)(=O)c3ccc(F)cc3F)cc21`, the activity change, negative = inhibition is 8.04%. On to `COc1cc(NC(=S)NCc2ccco2)c(OC)cc1Cl`, for which the activity change, negative = inhibition is -9.33%. The same measure for `CC(C)(C)OC(=O)N1CCC(c2c(C(=O)N3CCN(c4cccc(Cl)c4)CC3)cnn2-c2cccc(Cl)c2)CC1`: -2.09%; for `COc1ccc(OC)c(NC(=O)C2CCCN(S(=O)(=O)c3ccc4c(c3)CCCC(=O)N4)C2)c1` (centres undefined): -38.1% (active). As to `Cc1ccccc1OCc1nc2c3cnn(-c4ccccc4F)c3ncn2n1`, the activity change, negative = inhibition is 3.88%.

Turning to `CC1CCN(c2ccc([N+](=O)[O-])c(SCCO)c2)CC1`, the activity change, negative = inhibition is -30.7% (active). The same measure for `Cc1ccc(Nc2c(-c3ccc(C)cc3)nc3cnccn23)cc1`: 12.3%.
